Among the data in PubChem BioAssay (NCI) are growth inhibition values, retold here.

Assay [1] can be described thus: NCI Yeast Anticancer Drug Screen. Data for the rad50 strain (AID 155).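 Also: 0% = growth of vehicle-only cultures of the same strain.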 The settings on record: S. cerevisiae rad50 strain growth inhibition, stronger effect = higher value. In short, it runs like this: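 Cells are treated with compound, grown, and their growth is then scored against vehicle-only cultures of the same repair-deficient yeast strain.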
Assay [2] is described as follows: NCI Yeast Anticancer Drug Screen. Data for the mec2-1 strain (AID 157). The settings on record: S. cerevisiae mec2-1 strain, stronger effect = higher value. A digest of the protocol:
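Mutant yeast (mec2-1) grown with compound; growth inhibition relative to vehicle control reported.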

The nature of assay [3]: NCI Yeast Anticancer Drug Screen. Data for the sgs1 mgt1 strain (AID 161).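 Also: 0% = growth of cultures given vehicle only.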 The settings on record: S. cerevisiae sgs1 mgt1 strain, stronger effect = higher value. A digest of the protocol: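 Percent growth inhibition was derived by comparing compound-exposed mutant yeast with vehicle-exposed cultures. The strain carries alterations in DNA damage repair.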
A short description of assay [4]: NCI Yeast Anticancer Drug Screen. Data for the cln2 rad14 strain (AID 165).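 Also: 0% = growth equal to vehicle treated cultures.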 The settings on record: S. cerevisiae cln2 rad14 strain, stronger effect = higher value. A digest of the protocol: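 Readout is yeast growth inhibition versus vehicle-treated controls, using a strain with cln2 and rad14 alterations exposed to compound.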
A short description of assay [5]: NCI Yeast Anticancer Drug Screen. Data for the bub3 strain (AID 167). The settings on record: S. cerevisiae bub3 mutant strain, stronger effect = higher value. In short, it runs like this:
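Part of a panel of yeast mutants defective in DNA damage repair or cell cycle regulation. Each strain is grown with compound, and inhibition is calculated relative to solvent-treated cultures.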

Assay [6] can be described thus: NCI Yeast Anticancer Drug Screen. Data for the mlh1 rad18 strain (AID 175). The settings on record: S. cerevisiae mlh1 rad18 strain growth inhibition, stronger effect = higher value. A digest of the protocol: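 Genetically defined yeast (DNA repair-deficient) exposed to compounds; growth inhibition determined relative to vehicle.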
Setting [7] is: at 5.0 µM (retest, dose inferred, filed as 0.5).
Where [8] appears, read: at 50.0 µM (retest, dose inferred, filed as 5.0).

Each structure is given as a SMILES string. Several values for one entry are separate records, joined by “and”; a condition that tells them apart may be missing. Equal values may be shown once. This is part of a sample that, as a whole, favours compounds with a hit. Of some 79,000 tested, about 15% had one in any assay. Unmarked numbers belong to inactive results. Activity calls are given as the source filed them. Rule as the data show it: active = growth inhibition above about 70%; inactive = the rest.

On to `CC(=O)C1CCC2C3CCC4CC([N+]5(C)CCCCC5)CCC4(C)C3CCC12C` (configuration not stated), for which the growth inhibition in assay [1] (setting [7]) is 2%; in assay [1] (setting [8]) it was 29%; in assay [1] (at 50.0 µM), 82.3% (active); in assay [2] (setting [7]) it was 17%; in assay [2] (setting [8]), 71% (active); in assay [2] (at 50.0 µM), 79.9% (active). For the same molecule, the growth inhibition in assay [3] (setting [7]) is 10%; in assay [3] (setting [8]), 87% (active); in assay [3] (at 50.0 µM), 97.5% (active); in assay [4] (setting [7]) it was 8%; in assay [4] (setting [8]), 31%; in assay [4] (at 50.0 µM) it was 81.1% (active). In addition, the growth inhibition is 8% in assay [5] (setting [7]); 64% in assay [5] (setting [8]); 86.5% (active) in assay [5] (at 50.0 µM); 18% in assay [6] (setting [7]); 65% in assay [6] (setting [8]); 92% (active) in assay [6] (at 50.0 µM).
Turning to `CCC[CH2][Sn]([Cl])([Cl])[CH2]CCC`, the growth inhibition in assay [1] (setting [7]) is 96% (active); in assay [1] (setting [8]), 98% (active); in assay [1] (at 50.0 µM) it was 99.5% (active); in assay [2] (setting [7]), 98% (active); in assay [2] (setting [8]), 98% (active); in assay [2] (at 50.0 µM), 99.3% (active). Further, the growth inhibition in assay [3] (setting [7]) is 96% (active); in assay [3] (setting [8]), 96% (active); in assay [3] (at 50.0 µM), 99.2% (active); in assay [4] (setting [7]), 98% (active); in assay [4] (setting [8]) it was 98% (active); in assay [4] (at 50.0 µM), 98.7% (active). The growth inhibition is 98% (active) in assay [5] (setting [7]); 98% (active) in assay [5] (setting [8]); 99.5% (active) in assay [5] (at 50.0 µM); 98% (active) in assay [6] (setting [7]); 97% (active) in assay [6] (setting [8]); 98.8% (active) in assay [6] (at 50.0 µM).
In the case of `COC(=O)CC1(C(=O)O)CC2(Cl)C(Cl)=C(Cl)C1(Cl)C2(Cl)Cl` (configuration not stated), the growth inhibition in assay [1] (setting [7]) is 4%; in assay [1] (setting [8]), 30%; in assay [1] (at 50.0 µM), 65.9%; in assay [2] (setting [7]), 10%; in assay [2] (setting [8]), 52%; in assay [2] (at 50.0 µM) it was 47.4%. Further, the growth inhibition in assay [3] (setting [7]) is 6%; in assay [3] (setting [8]), 49%; in assay [3] (at 50.0 µM) it was 75% (active); in assay [4] (setting [7]), 17%; in assay [4] (setting [8]) it was 56%; in assay [4] (at 50.0 µM), 83.5% (active). Moreover, the growth inhibition in assay [5] (setting [7]) was 1%; in assay [5] (setting [8]) it was 41%; in assay [5] (at 50.0 µM), 36.8%; in assay [6] (setting [7]), 7%; in assay [6] (setting [8]) it was 57%; in assay [6] (at 50.0 µM) it was 61.4%.
Take `C[CH2][Sn]([Cl])([CH2]C)[O][Sn]([Cl])([CH2]C)[CH2]C`: the growth inhibition was 6% in assay [1] (setting [7]); 90% (active) in assay [1] (setting [8]); 85.2% (active) in assay [1] (at 50.0 µM); 4% in assay [2] (setting [7]); 89% (active) in assay [2] (setting [8]); 96.2% (active) in assay [2] (at 50.0 µM). The growth inhibition in assay [3] (setting [7]) was 6%; in assay [3] (setting [8]), 94% (active); in assay [3] (at 50.0 µM) it was 72.2% (active); in assay [4] (setting [7]), -3%; in assay [4] (setting [8]), 86% (active); in assay [4] (at 50.0 µM), 95% (active). Besides, the growth inhibition is 6% in assay [5] (setting [7]); 88% (active) in assay [5] (setting [8]); 96.7% (active) in assay [5] (at 50.0 µM); 8% in assay [6] (setting [7]); 83% (active) in assay [6] (setting [8]); 84.9% (active) in assay [6] (at 50.0 µM).
As for `C[C@]12CC/C(=N\OC(=O)Nc3ccccc3)C=C1CC[C@@H]1C2CC[C@@]2(C)C1CC[C@@H]2OC(=O)Nc1ccccc1` (some centres not stated), the growth inhibition was -7% in assay [1] (setting [7]); 71% (active) in assay [1] (setting [8]); 47.2% in assay [1] (at 50.0 µM); -2% in assay [2] (setting [7]); 71% (active) in assay [2] (setting [8]); 95% (active) in assay [2] (at 50.0 µM). The growth inhibition in assay [3] (setting [7]) is 1%; in assay [3] (setting [8]) it was 86% (active); in assay [3] (at 50.0 µM) it was 4%; in assay [4] (setting [7]) it was -5%; in assay [4] (setting [8]), 47%; in assay [4] (at 50.0 µM), 31.9%. The growth inhibition is -8% in assay [5] (setting [7]); 65% in assay [5] (setting [8]); 93.1% (active) in assay [5] (at 50.0 µM); -4% in assay [6] (setting [7]); 87% (active) in assay [6] (setting [8]); 89% (active) in assay [6] (at 50.0 µM).
For the molecule `CCCCCCCCCCCCN1CC1`, the growth inhibition in assay [1] (setting [7]) was -26%; in assay [1] (setting [8]), 26%; in assay [1] (at 50.0 µM) it was 91% (active); in assay [2] (setting [7]), -38%; in assay [2] (setting [8]), -7%; in assay [2] (at 50.0 µM), 68%. Moreover, the growth inhibition in assay [3] (setting [7]) was -10%; in assay [3] (setting [8]), 47%; in assay [3] (at 50.0 µM), 58.5%; in assay [4] (setting [7]), -23%; in assay [4] (setting [8]) it was -2%; in assay [4] (at 50.0 µM), 59.5%. The growth inhibition in assay [5] (setting [7]) is 1%; in assay [5] (setting [8]), 44%; in assay [5] (at 50.0 µM), 82% (active); in assay [6] (setting [7]) it was -70%; in assay [6] (setting [8]), -17%; in assay [6] (at 50.0 µM), 67.1%.
For `COC(=O)C1=C(C(=O)OC)[C]([Hg][CH3])(C(C)=O)N=N1` (configuration not stated), the growth inhibition in assay [1] (setting [7]) was 99% (active); in assay [1] (setting [8]) it was 99% (active); in assay [1] (at 50.0 µM) it was 99.6% (active); in assay [2] (setting [7]), 99% (active); in assay [2] (setting [8]), 99% (active); in assay [2] (at 50.0 µM) it was 99.5% (active). For the same molecule, the growth inhibition in assay [3] (setting [7]) is 99% (active); in assay [3] (setting [8]), 99% (active); in assay [3] (at 50.0 µM), 99.8% (active); in assay [4] (setting [7]), 99% (active); in assay [4] (setting [8]), 99% (active); in assay [4] (at 50.0 µM) it was 99.5% (active). For the same molecule, the growth inhibition is 99% (active) in assay [5] (setting [7]); 98% (active) in assay [5] (setting [8]); 99.2% (active) in assay [5] (at 50.0 µM); 99% (active) in assay [6] (setting [7]); 99% (active) in assay [6] (setting [8]); 99.5% (active) in assay [6] (at 50.0 µM).
For the molecule `CCC[CH2][Sn]([CH2]CCC)([CH2]CCC)[O]C(=O)C[N+](C)(C)c1cc[c]([Hg][c]2ccc(N(C)C)cc2)cc1`, the growth inhibition in assay [1] (setting [7]) was 99% (active); in assay [1] (setting [8]), 99% (active); in assay [1] (at 50.0 µM), 98.6% (active) and 97.8% (active); in assay [2] (setting [7]), 100% (active); in assay [2] (setting [8]), 100% (active) and 99% (active); in assay [2] (at 50.0 µM) it was 99.5% (active). Also, the growth inhibition in assay [3] (setting [7]) was 100% (active); in assay [3] (setting [8]) it was 98% (active) and 99% (active); in assay [3] (at 50.0 µM), 99.1% (active) and 99.2% (active); in assay [4] (setting [7]), 99% (active); in assay [4] (setting [8]), 99% (active); in assay [4] (at 50.0 µM) it was 98.4% (active) and 98.9% (active). Also, the growth inhibition is 99% (active) in assay [5] (setting [7]); 99% (active) in assay [5] (setting [8]); 98.8% (active) and 99.1% (active) in assay [5] (at 50.0 µM); 99% (active) in assay [6] (setting [7]); 99% (active) in assay [6] (setting [8]); 99% (active) and 99.2% (active) in assay [6] (at 50.0 µM).
For the molecule `NC(=O)/C=C/C(=O)O` (tested in a mixture with another compound), the growth inhibition in assay [1] (setting [7]) was 0%; in assay [1] (setting [8]), 1%; in assay [1] (at 50.0 µM), -5.5%; in assay [2] (setting [7]), 2%; in assay [2] (setting [8]), -1%; in assay [2] (at 50.0 µM), 66.5%. The growth inhibition was 0% in assay [3] (setting [7]); 3% in assay [3] (setting [8]); 7.2% in assay [3] (at 50.0 µM); 1% in assay [4] (setting [7]); 1% in assay [4] (setting [8]); 23.1% in assay [4] (at 50.0 µM). Moreover, the growth inhibition was -7% in assay [5] (setting [7]); -4% in assay [5] (setting [8]); 95.7% (active) in assay [5] (at 50.0 µM); -1% in assay [6] (setting [7]); 2% in assay [6] (setting [8]); 17.5% in assay [6] (at 50.0 µM).
